Source: PubChem BioAssay (National Center for Advancing Translational Sciences (NCATS))
Rows were chosen to be rich in hits. Some 11% of all compounds tested hit in one or more screens of this group.
IMPase Li inh: cell-permeable IMPase inhibitors with lithium potentiation; AID 1457; CHO-M1 cells, IP1 TR-FRET (IP-One), carbachol + lithium; 210,000 tested, 0.35% active; Potency, µM (doses to about 59.4 µM), for inactives: at the top dose activity, negative = IMPase inhibition, usual class: inhibitors; active = well fitted inhibition curve with a large enough effect; inconclusive = small, poorly fitted or top-dose-only effect; inactive = no such curve, though single readings can be large or run the other way;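 also: IP1 builds up when IMPase is blocked and the TR-FRET signal falls; potency is read from the fitted curve at half-maximal effect; plate controls were basal vehicle for no effect and high inhibitor control for full effect; nearly all actives have a fitted effect of over 50% in size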
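CHO-M1, 2000 cells/well, 16–30 h culture; cpd + low Li+, 30 min 37C; lysis with d2-IP1/Eu-anti-IP1 Ab, 10 min RT; TR-FRET 665/620 ratio and 620 channel; AC50 via Hill.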
ALDH1A1 inh: ALDH1A1 (human) enzyme inhibition; Potency, µM (titrated, usually from 75.3 µM), for the others: at the highest dose activity, negative = inhibition, most hits filed as inhibitors; Purified ALDH1A1, NADH fluorescence, propionaldehyde substrate; 220,000 tested, 7.3% active; AID 1030; P00352;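 also: potency is read from the fitted curve at half-maximal effect; plate controls were no enzyme wells and a reference inhibitor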
PNC assembly inh: perinucleolar compartment assembly inhibition. activity change (PNC), negative = inhibition, % at 10 µM. 140,000 tested, 3.1% active. PC3M PTB-GFP, PNC prevalence imaging, 16 h; active compounds read low;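 active = readout at or below -70, meaning at least 70% loss of cells showing the perinucleolar compartment, a nuclear body marking cancer cells; inconclusive = readout between -30 and a set limit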;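 also: plate controls were DMSO wells for no effect and camptothecin positive control wells for full effect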
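Read-out is percentage of cells bearing a perinucleolar compartment, from automated 20x imaging of fixed, Hoechst-stained PC3M PTB-GFP cells. Cells were seeded 4 h, then exposed 16 h to compound (23 nl of library stock) in duplicate plates.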
HPGD inh: blocks human HPGD enzyme activity; P15428; purified HPGD, NADH fluorescence kinetic, PGE2 substrate; Potency, µM, for the others: at the highest dose activity change, negative = inhibition, most hits filed as inhibitors; 150,000 tested, 4.3% active; AID 894; also: potency is read from the fitted curve at half-maximal effect
Target sequence (P15428 whole entry, looked up): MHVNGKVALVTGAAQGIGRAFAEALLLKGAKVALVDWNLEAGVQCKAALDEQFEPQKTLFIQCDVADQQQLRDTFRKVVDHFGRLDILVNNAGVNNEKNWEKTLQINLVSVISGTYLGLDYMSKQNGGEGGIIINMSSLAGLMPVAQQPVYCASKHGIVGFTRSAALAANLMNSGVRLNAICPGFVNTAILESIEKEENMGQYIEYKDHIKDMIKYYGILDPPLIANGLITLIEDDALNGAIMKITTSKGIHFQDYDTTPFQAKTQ
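20 nM HPGD preincubated 15 min at room temperature with compound in 50 mM Tris-HCl pH 8, 0.01% Tween 20. Started with 1 mM NAD+ and 30 uM prostaglandin E2; NADH fluorescence (360/450 nm) read 5 times over 30-s intervals, last minus first.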
IMPase cell inh: IMPase inhibition in cells; inhibition (IP1 accumulation), % at 46.1 µM; CHO-M1 cells, IP1 accumulation, HTRF TR-FRET ratio; AID 901; 120,000 tested, under 10 active; P97697; active = well fitted curve in the direction sought with a large enough effect in the signal ratio, not every such curve was filed as active; inconclusive = small, poorly fitted or top-dose-only effect, or a change in a side signal; inactive = no such curve, though single readings can be large or run the other way; the % refers to the signal ratio;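 also: cells stimulated with carbachol in lithium chloride buffer; plate controls were DMSO basal wells for no effect and reference inhibitor wells for full effect; higher means more IMPase inhibition seen as more IP1 and lower FRET ratio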
Target sequence (P97697 whole entry, looked up): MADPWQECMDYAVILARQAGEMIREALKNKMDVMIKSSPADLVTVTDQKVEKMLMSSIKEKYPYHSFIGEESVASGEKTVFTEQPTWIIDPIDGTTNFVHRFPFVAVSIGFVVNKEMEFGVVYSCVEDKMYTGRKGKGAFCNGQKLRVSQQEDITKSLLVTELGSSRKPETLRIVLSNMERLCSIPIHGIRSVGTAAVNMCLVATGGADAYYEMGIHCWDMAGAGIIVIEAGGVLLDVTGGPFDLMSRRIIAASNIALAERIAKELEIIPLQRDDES
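Seeded CHO-M1 cells were dosed with compound at up to 46 uM, stimulated with carbachol for 30 min, then lysed in IP-One detection reagents. Higher IP1 lowers the TR-FRET signal.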
* = called active by the depositor; ? = inconclusive; · = not tested or not shown; [ ] = dose if it differs, or a comment. Unless noted, calls follow the shape of the dose curve; as a rule, active = well fitted inhibition curve with a large enough effect (not every such curve was filed as active); inconclusive = small, poorly fitted or top-dose-only effect, or another doubt; inactive = no such curve, though single readings can be large or run the other way. Unless noted, % is scaled to controls: 0 for no effect and ±100 for the full control effect.

SMILES | IMPase Li inh | ALDH1A1 inh | PNC assembly inh | HPGD inh | IMPase cell inh
Cc1ccc(/C([O-])=C(/C(=S)Nc2ccc(SC(F)F)cc2)[n+]2ccccc2)cc1[N+](=O)[O-] | 11% | 4.5µM* | · | · | ·
C/C(Cl)=C/Cn1c(SCc2ccc(Cl)cc2)nc2c1c(=O)[nH]c(=O)n2C | 20%[38.3 µM] | ? | -27 | -5% | 3
Cc1ccc(NC(=S)Nc2ccc3nc(-c4ccccn4)c(-c4ccccn4)nc3c2)cc1C | 1% | 18µM* | ? | -26% | ·
O=S(=O)(c1ccc(NC(=S)NCCC(c2ccccc2)c2ccccc2)cc1)N1CCOCC1 | 1% | 13µM* | 43 | -16% | ·
CC[n+]1c(/C=C2\C=C(C)CC(C)(C)C2)sc2ccccc21 | 22%[38.3 µM] | ? | 4 | -24% | 13
Clc1ccc(OCc2nc(-c3ccncc3)no2)c(Cl)c1 | 4%[38.3 µM] | 10% | 38 | 13µM* | 4
COc1cccc(Cn2c(=O)c(-c3cccs3)nc3cnc(N(C)C)nc32)c1 | 2% | ? | · | · | ·
CCNc1nc(NC(C)(C)C)nc(Oc2ccc(=O)n(-c3ccccc3)n2)n1 | 2% | -16% | · | · | 4
COc1ccc(N2CSC3=C(C#N)C(c4cc(OC)c(OC)cc4OC)CC(=O)N3C2)c(OC)c1 (configuration not stated) | 12%[38.3 µM] | 8.9µM* | 17 | 10µM* | -3
O=C(N/N=C/c1ccc(N2CCCCC2)o1)c1ccccc1[N+](=O)[O-] | 5% | ? | 3 | 10µM* | ·
Cn1c(=O)c2c(nc(NCCc3ccccc3)n2Cc2cccc(Br)c2)n(C)c1=O | · | · | · | · | -10
Cc1ccc2nc(N3CCN(c4cccc(Cl)c4)CC3)c(-n3nc(C)cc3C)nc2c1 | · | · | · | · | 7
C=C(C)C(=O)c1cccs1 | 2% | -2% | · | -7% | ·
CCN1C(C)=C(C)S/C1=C1\SC(=S)N(N)C1=O | 28% | 20µM* | · | · | ·
COC(=O)c1sccc1NC(=O)CC1C(=O)NCCN1C(=O)c1ccc(N(C)C)cc1 (configuration not stated) | · | 10µM* | · | · | ·
CCC1=C(OC(=O)N(CC)CC)N2C(=O)OC(=NCCOC)[C@]2(C)[C@H]2C1=CC[C@H]1C(=O)N(CC)C(=O)[C@H]12 | -4% | -8% | · | -2% | ·
COCn1c(=O)c2c(nc(SC3=NCCS3)n2Cc2ccccc2C)n(COC)c1=O | 22%[38.3 µM] | 2.8µM* | -13 | -17% | -2
Cc1cc(C)nc(N(C#N)Cc2ccccc2)n1 | -3%[38.3 µM] | 14µM* | -17 | -19% | -1
Cc1ccc(N2CSC3=C(C#N)C(c4cccs4)CC(=O)N3C2)cc1 (configuration not stated) | -29%[38.3 µM] | 8.9µM* | ? | 7.9µM* | -10
COc1ccc(S(=O)(=O)N2CCC(C(=O)Nc3ccc(Oc4ccccc4)cc3)CC2)cc1OC | · | · | · | · | -7
Cc1nnc(Sc2nc3c(c(=O)n(C)c(=O)n3C)n2Cc2ccc(Cl)cc2)s1 | 3% | 2% | -6 | -10% | ·
CO[C@]12C(COC(N)=O)C3=C(C(=O)C(C)=C(N)C3=O)N1CC1NC12 (some centres not stated) | 50% | -3% | · | -11% | ·
CC(c1ccccc1)N1CCN(C(=O)CCl)CC1 (configuration not stated) | 8% | 0.45µM* | · | · | ·
CC1(C)CC(=O)C(C=Nc2ccc(O)cc2)=C(O)C1 | -10%[38.3 µM] | ? | -27 | -6% | 2
CCCCn1nnc(NC(=O)c2sc3cc(Cl)ccc3c2Cl)n1 | 10µM* | ? | -4 | -26% | ?
SMILES | IMPase Li inh | ALDH1A1 inh | PNC assembly inh | HPGD inh | IMPase cell inh
COc1ccccc1N1CCN(C(=O)CCCn2c(=O)[nH]c3ccsc3c2=O)CC1 | 22%[38.3 µM] | -3% | 34 | -4% | 0
COc1ccc(C(C)=O)cc1COc1ccc([N+](=O)[O-])c(C)c1 | 21% | ? | · | · | ·
COc1ccc(NS(=O)(=O)c2ccc(N3CCCC3)c(NC(=S)Nc3ccc(SC(F)F)cc3)c2)cc1 | 3% | 3.5µM* | 23 | 3.5µM* | ·
Cc1cc([C@](C)(N)C(=O)O)ccc1P(=O)(O)O | 7% | -3% | · | -5% | -4
Cn1c(C(=O)N2CCCC2)cc2c(=O)n(C)c3ccccc3c21 | 0%[38.3 µM] | -2% | -2 | 22µM* | 2
CCCC(=O)c1cc(O)c(O)cc1O | 25% | ? | · | 6.3µM* | ·
Clc1ccc(NCn2cncn2)nc1 | -18%[38.3 µM] | 19µM* | -5 | ? | 14
CC(C)COP(=O)(CNC(=O)CN1C(=O)c2ccccc2S1(=O)=O)OCC(C)C | 4% | 4% | -82* | -13% | ·
CC1=Nn2c(nnc2-c2ccccc2Cl)SC1 | 8%[38.3 µM] | -11% | 20 | 25µM* | -8
S=C(Nc1ccc2nsnc2c1)N1CCCC1 | 4% | 25µM* | · | · | ·
O=C(CCCc1nc2ccccc2s1)NC(c1ccccc1)c1ccccc1 | 8% | -1% | 33 | -4% | -12
Fc1ccccc1CSc1nc2ncccc2[nH]1 | 19%[38.3 µM] | 22µM* | 49 | 18µM* | -2
CCOC(=O)CSc1nc2c(sc3ccccc32)c(=O)n1CCCN1CCOCC1 | 21% | 14µM* | 55 | -22% | 10
NC(Cc1cnc[nH]1)C(=O)Nc1ccc2ccccc2c1 (configuration not stated) | -2% | 3% | · | -15% | ·
O=C1CC(N2CCC(c3nc4ccccc4o3)CC2)C(=O)N1Cc1cccs1 (configuration not stated) | 17%[38.3 µM] | ? | -3 | 3% | -4
Cc1cc(C)c(NS(=O)(=O)c2ccc3c(c2)NC(=O)CC(=O)N3)c(C)c1 | 8% | 13% | 19 | -6% | ·
Cc1cc(C(=O)CN2C(=O)C3CC=CCC3C2=O)c(C)n1-c1ccccc1 (configuration not stated) | 7%[38.3 µM] | 22µM* | 21 | -13% | -4
CCOc1ccc(N/C(=C(/C(Cl)=C(Cl)Cl)[N+](=O)[O-])n2cncn2)cc1 | -19%[38.3 µM] | ? | -26 | ? | -2
O=C1CC(N2CCN(c3ccc(F)cc3)CC2)C(=O)N1Cc1cccs1 (configuration not stated) | 46%[38.3 µM] | 14µM* | -26 | -11% | 6
COc1cccc(/C=C2\SC(=S)N(N3CCOCC3)C2=O)c1OC | 4% | 14µM* | -8 | -9% | -1
CCCn1c2c(c(O)c(C(=O)NC)c1=O)CCCC2 | -1% | -11% | 196 | -17% | 4
CC(C)n1c(=NC(=O)c2ccco2)c(C#N)cc2c(=O)n3ccccc3cc21 | -2% | ? | -82* | ? | -3
COc1cccc(Cn2c(=O)c(-c3ccc(Cl)cc3)nc3cncnc32)c1 | 11% | ? | · | · | ·
CCCn1c(=O)[nH]c(=O)c2c1nc(-c1ccc(OC)c(Br)c1)n2CCOC | -13% | ? | · | · | ·
CCOC(=O)c1c(NC(=O)c2ccc(OCC)c(Br)c2)sc2c1CCCC2 | · | · | · | · | 0
SMILES | IMPase Li inh | ALDH1A1 inh | PNC assembly inh | HPGD inh | IMPase cell inh
CCN1CCN(C(=O)C2c3cc(OC)c(OC)cc3C(=O)N(C)C2c2ccc(SC)cc2)CC1 (configuration not stated) | 6% | ? | -100* | -18% | 13
CCOC(=O)c1cc2n(c1/N=C/N(C)C)-c1ccccc1C2=O | -28%[38.3 µM] | 18µM* | -26 | -14% | 9
N#Cc1ccccc1-c1cncnc1NCc1cccnc1 | 12% | 28µM* | · | ? | ·
O=C(COc1ccc(S(=O)(=O)N2CCCC2)cc1Cl)N1CCN(c2ccccc2)CC1 | 20%[38.3 µM] | 18µM* | ? | -13% | 9
CCOc1ccc(N2C(=O)CC(Sc3ncccn3)C2=O)cc1 (configuration not stated) | 29%[38.3 µM] | 22µM* | 19 | 1% | -5
COCCCNC(=O)CC(NS(=O)(=O)c1ccc(C)cc1)c1ccco1 (configuration not stated) | 4%[38.3 µM] | 0% | -5 | -12% | -1
O=C(NCc1ccccn1)c1cc(-c2ccccc2Cl)nc2ccccc12 | 11% | -11% | -88* | -16% | ·
O=c1[nH]c(S)nc2sc3c(c12)CCCC3 | ? | 4.5µM* | · | · | ·
